Results on 9 compounds are retold here after PubChem BioAssay (NCI).

This is part of a sample that, as a whole, favours compounds with a hit. Of some 83,000 tested, about 20% had one in any assay.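 Interpretation: 100, growth as untreated; towards 0, rising growth inhibition; 0, no net growth; 0 to -100, cell death. Compounds scoring below 10 were considered active.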 Values without a mark were called inactive. The source made the active and inactive calls.

Among the test systems are HCT-15 colon; HT29 colon; SNB-75 CNS; SNB-19 CNS; PC-3 prostate; SK-MEL-5 melanoma; UACC-62 melanoma; LOX IMVI melanoma; SK-MEL-28 melanoma; SK-MEL-2 melanoma; EKVX NSCLC; SN12C renal; TK-10 renal; ACHN renal; CAKI-1 renal; A498 renal; CCRF-CEM leukemia; MOLT-4 leukemia; UO-31 renal; U251 CNS.
Common to all, as to test: NCI-60 one-dose screen, 48 h (100 = growth as untreated, 0 = no growth, -100 = all killed)
What all share (settings): 10 µM

Turning to `O=C(CSc1ccc(-c2ccc(Cl)cc2)nn1)Nc1ccc(Cl)c(C(F)(F)F)c1`, the growth was 25.9% in the assay with HCT-15 colon; 40.6% in the assay with HT29 colon; 58.6% in the assay with SNB-75 CNS; 71.9% with SNB-19 CNS; 71.9% in the assay with PC-3 prostate; 55.9% with SK-MEL-5 melanoma. Further, the growth in the assay with UACC-62 melanoma is 32.7%; in the assay on LOX IMVI melanoma it was 47.3%; in the assay on SK-MEL-28 melanoma, 66.9%; in the assay with SK-MEL-2 melanoma it was 59.7%; with EKVX NSCLC, 44.3%; in the assay with SN12C renal, 79.3%. Besides, the growth was 66% with TK-10 renal; 79.3% with ACHN renal; 61.3% with CAKI-1 renal; 89.9% in the assay with A498 renal; 44.9% with CCRF-CEM leukemia; 11% with MOLT-4 leukemia.
Turning to `Nc1nc2c(F)c(F)c(F)c(F)c2s1`, the growth in the assay with HCT-15 colon was 102%; in the assay with HT29 colon it was 104%; in the assay with SNB-75 CNS it was 83.1%; in the assay on SNB-19 CNS it was 99.8%; in the assay with PC-3 prostate it was 104%; in the assay with SK-MEL-5 melanoma it was 95.7%. For the same compound, the growth was 96.6% in the assay with UACC-62 melanoma; 106% in the assay with SK-MEL-2 melanoma; 46.1% with EKVX NSCLC; 113% with SN12C renal; 91% in the assay with UO-31 renal; 101% in the assay on TK-10 renal. The growth was 114% in the assay on ACHN renal; 85.7% in the assay on CAKI-1 renal; 114% in the assay with A498 renal; 106% with CCRF-CEM leukemia; 105% with MOLT-4 leukemia.
`COc1ccc2c(c1)N=C(C(=O)O)/C2=C/c1sc(Nc2ccc(O)cc2)nc1O`: the growth in the assay with HCT-15 colon is 53.9%; in the assay with HT29 colon it was 95.9%; with SNB-75 CNS, 67.2%; with SNB-19 CNS it was 70.1%; in the assay on PC-3 prostate it was 76%; with SK-MEL-5 melanoma, 83%. Moreover, the growth in the assay with UACC-62 melanoma is 42.9%; in the assay with LOX IMVI melanoma, 49.2%; with SK-MEL-28 melanoma, 80.5%; in the assay with SK-MEL-2 melanoma, 81.6%; with SN12C renal, 80.9%; in the assay with UO-31 renal, 49.4%. Moreover, the growth in the assay with TK-10 renal is 99.2%; in the assay on ACHN renal it was 82.2%; in the assay on CAKI-1 renal, 92.1%; with A498 renal, 98.2%; in the assay with CCRF-CEM leukemia it was 44.3%; in the assay with MOLT-4 leukemia it was 43%.
Consider `COc1ccc2[nH]c(=O)c(CSc3ccc(Nc4nccc(-c5ccc(Cl)cc5)n4)cc3)cc2c1`, for which the growth is 97% with HCT-15 colon; 110% in the assay on SNB-75 CNS; 71.6% in the assay with SNB-19 CNS; 94.2% in the assay with U251 CNS; 83.2% with PC-3 prostate; 98.4% in the assay on SK-MEL-5 melanoma. Further, the growth was 105% in the assay with UACC-62 melanoma; 89% in the assay on LOX IMVI melanoma; 94.3% in the assay with SK-MEL-2 melanoma; 86.8% in the assay on EKVX NSCLC; 83.7% with SN12C renal; 85.5% with UO-31 renal. Also, the growth was 124% in the assay on TK-10 renal; 90.3% in the assay with ACHN renal; 76.3% with CAKI-1 renal; 141% in the assay on A498 renal; 96.7% in the assay on CCRF-CEM leukemia; 84.4% in the assay with MOLT-4 leukemia.
`O=C(CSc1nnc(-c2c[nH]c3ccccc23)n1-c1ccccc1)c1ccc(Br)cc1`: the growth was 44% in the assay with HCT-15 colon; 38.8% in the assay on SNB-75 CNS; 70.2% in the assay on SNB-19 CNS; 61.6% in the assay with U251 CNS; 46.2% in the assay on PC-3 prostate; 17.2% in the assay on SK-MEL-5 melanoma. For the same compound, the growth was 35.2% with UACC-62 melanoma; 41.8% in the assay with LOX IMVI melanoma; 34.9% with SK-MEL-28 melanoma; -19.5% (active) with SK-MEL-2 melanoma; 10.8% in the assay on EKVX NSCLC; 72.9% in the assay with SN12C renal. Also, the growth with UO-31 renal is 26%; with TK-10 renal, 64.9%; with ACHN renal it was 37.4%; in the assay on CAKI-1 renal, 44.3%; in the assay on A498 renal, 36%; in the assay on CCRF-CEM leukemia, 86.4%. In the assay on MOLT-4 leukemia, the growth was 92.2%.
With `O=C(Nc1cc(Cl)cc(Cl)c1)Nc1cc(Cl)cc(Cl)c1`, the growth in the assay with HCT-15 colon was -23.1% (active); in the assay on SNB-75 CNS, -14.1% (active); in the assay with SNB-19 CNS it was 5.6% (active); in the assay with U251 CNS, -23.2% (active); in the assay with PC-3 prostate, 0.387% (active); in the assay with SK-MEL-5 melanoma, -100% (active). The growth in the assay with UACC-62 melanoma is -66.1% (active); in the assay with LOX IMVI melanoma, -91.1% (active); in the assay with SK-MEL-28 melanoma it was -12.1% (active); in the assay on SK-MEL-2 melanoma, -48.4% (active); with EKVX NSCLC, -12% (active); in the assay on SN12C renal, -34.3% (active). Besides, the growth in the assay with UO-31 renal was -8.17% (active); with TK-10 renal it was 0.158% (active); in the assay on ACHN renal, -19.4% (active); with CAKI-1 renal it was -32.4% (active); with A498 renal it was -18.3% (active); in the assay with CCRF-CEM leukemia, -33.5% (active). Also, in the assay with MOLT-4 leukemia, the growth was -36.2% (active).
As for `CNC(=O)c1cc(-c2ccc(NC(=O)Nc3ccc(C)cc3)cc2)nc2cccnc12`, the growth in the assay with HCT-15 colon is 93.6%; in the assay with SNB-75 CNS it was 107%; in the assay with SNB-19 CNS, 91.7%; in the assay on U251 CNS, 101%; with PC-3 prostate, 87.1%; in the assay with SK-MEL-5 melanoma, 95.4%. The growth in the assay on UACC-62 melanoma was 83.8%; with LOX IMVI melanoma it was 101%; with SK-MEL-28 melanoma, 118%; in the assay on SK-MEL-2 melanoma, 103%; in the assay with SN12C renal, 101%; in the assay with UO-31 renal it was 63.9%. The growth with TK-10 renal is 108%; with ACHN renal, 92.3%; with CAKI-1 renal it was 92.8%; in the assay on A498 renal, 95.4%; with CCRF-CEM leukemia it was 93.5%.
On to `Cc1ccn2c(C(=O)c3ccccc3)cc(-c3cc(-c4ccc(N(C)C)cc4)c(C#N)c(N)n3)c2c1`, for which the growth in the assay with HCT-15 colon is 73.1%; with SNB-75 CNS, 78.4%; in the assay on SNB-19 CNS, 60.9%; in the assay on U251 CNS it was 31.9%; with PC-3 prostate, 78.1%; in the assay on SK-MEL-5 melanoma it was 58.1%. Moreover, the growth is 64.6% with UACC-62 melanoma; 21.8% in the assay with LOX IMVI melanoma; 74.3% with SK-MEL-28 melanoma; 80.9% with SK-MEL-2 melanoma; 61.9% with SN12C renal; 65.4% in the assay on UO-31 renal. In addition, the growth in the assay with TK-10 renal is 85.7%; with ACHN renal it was 31.2%; in the assay with CAKI-1 renal it was 52.7%; with A498 renal, 111%; with CCRF-CEM leukemia, 96.5%; in the assay on MOLT-4 leukemia it was 82.9%.
With `CNCc1cccc2c1OCCCCCC[C@@](C)(O)CC1(CC1)S(=O)(=O)c1ccc(cc1)-c1cnc(N)c(n1)C(=O)N2`, the growth is -96.6% (active) with HCT-15 colon; -93.8% (active) in the assay with SNB-75 CNS; -97.4% (active) in the assay with SNB-19 CNS; -83.8% (active) with U251 CNS; -59% (active) in the assay on PC-3 prostate; -100% (active) with SK-MEL-5 melanoma. Besides, the growth in the assay with UACC-62 melanoma was -90.8% (active); in the assay with LOX IMVI melanoma it was -100% (active); in the assay on SK-MEL-28 melanoma, -93.6% (active); with SK-MEL-2 melanoma it was -98.7% (active); with EKVX NSCLC it was -97.4% (active); in the assay on SN12C renal, -93.9% (active). For the same compound, the growth in the assay with UO-31 renal was -96.8% (active); with TK-10 renal it was -92% (active); in the assay with ACHN renal, -100% (active); in the assay on CAKI-1 renal, -94.6% (active); in the assay on A498 renal, -94.5% (active); in the assay with CCRF-CEM leukemia, -6.39% (active). Moreover, the growth with MOLT-4 leukemia was -44.5% (active).
